Measurements published in PubChem BioAssay (Tox21).
Where “and” joins values, the source holds several entries; their conditions need not be identical. Equal values may be shown once. Inconclusive results are not listed. Where a call stands in place of a potency, no number is given. Some structures have more than one record in an assay (separate samples or runs), and their calls can disagree. Calls of active or inactive are those of the source. Unless noted, calls follow the shape of the full dose curve.

How the values were obtained:
[1] = qHTS assay to identify small molecule antagonists of the vitamin D receptor (VDR) signaling pathway - cell viability counter screen (AID 743225; active = well fitted curve in the direction sought with a large enough effect in the repeat runs; an effect the other way counts as inactive or inconclusive; also: nearly all actives have a fitted effect of over 50% in size)
In short: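 VDR-bla HEK 293T cells, 4 h pre-incubation at 37C, then compound plus 1-alpha,25-dihydroxyvitamin D3 (3 nM final) for 16 h. After the beta-lactamase FRET read, CellTiter-Glo was added to the same wells; luminescence after 30 min at room temperature.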

[2] = qHTS assay to identify small molecule agonists of the NFkB signaling pathway (AID 1159509; active = well fitted curve in the direction sought with a large enough effect in the signal ratio in the repeat runs, not every such curve was filed as active; the % refers to the signal ratio; also: series mostly up to about 61 µM)
In short: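 After overnight attachment, reporter cells received test compounds, DMSO or positive controls and were incubated 5 hr at 37 C. FRET substrate was then added for 1.5 hr at room temperature before dual-emission fluorescence reading.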

[3] = qHTS assay to identify small molecule agonists of the NFkB signaling pathway - cell viability counter screen (AID 1159515); also: series mostly up to about 61 µM; nearly all actives have a fitted effect of over 55% in size
In short: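 Luminescence from CellTiter-Glo (30 min, room temperature) gives viability, measured in the same wells as the beta-lactamase reporter read. Cells were NFkB-bla ME-180, 2,000 per well, treated 5 hr with compounds.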

[4] = qHTS assay to identify small molecule agonists of the endoplasmic reticulum stress response signaling pathway (AID 1159516; active = well fitted activation curve with a large enough effect in the signal ratio in the repeat runs, not every such curve was filed as active; the % refers to the signal ratio)
In short: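 Read-out is beta-lactamase cleavage of a FRET substrate (405 nm excitation; 460 and 530 nm emissions) in ESRE-bla HeLa cells after a 5 hr compound exposure at 37 C. Substrate incubation ran 2 hr at room temperature.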

[5] = qHTS assay to identify small molecule agonists of the endoplasmic reticulum stress response signaling pathway - cell viability counter screen (AID 1159517); also: nearly all actives have a fitted effect of over 50% in size; also: potency is read from the fitted curve at half-maximal effect
In short: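 Counter-screen wells were identical to the reporter wells. Cells were plated at 1,500 per well and dosed for 5 hr, then read for luminescence 30 min after CellTiter-Glo addition.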

[6] = molecular target: Nuclear receptor ROR-gamma (Homo sapiens) (UniProt P51449); assay: qHTS assay to identify small molecule antagonists of the retinoid-related orphan receptor gamma (ROR-gamma) signaling pathway (AID 1159521; active = well fitted curve in the direction sought with a large enough effect in the repeat runs; an effect the other way counts as inactive or inconclusive;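 also: CHO cells with doxycycline inducible ROR-gamma driving an RORE luciferase reporter; top concentration of the series differs between compounds; nearly all actives have a fitted effect of over 50% in size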)
In short: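 Tet-on RORγ CHO cells carrying a ROR response element–luciferase reporter were pretreated with compounds for 2 h, then induced with 1 uM (final) doxycycline hyclate for 16 h at 37 C. Antagonism was read as decreased ONE-Glo luminescence.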

[7] = qHTS assay to identify small molecule agonists of the AP-1 signaling pathway - cell viability counter screen (AID 1159525); also: nearly all actives have a fitted effect of over 55% in size
In short: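 AP-1-bla ME-180 cells in Opti-MEM with 0.5% dialyzed FBS, compound exposure 5 h at 37 C in 15-point titration. Viability read in the same wells as ATP content by CellTiter-Glo luminescence, normalised to tetra-n-octylammonium bromide and DMSO controls.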

[8] = qHTS assay to identify small molecule agonists of the AP-1 signaling pathway (AID 1159526)
[9] = molecular target: Retinoic acid receptor RXR-alpha (Homo sapiens) (UniProt P19793); assay: qHTS assay to identify small molecule agonists of the RXR signaling pathway (AID 1159527); also: nearly all actives have a fitted effect of over 35% in size; also: potency is read from the fitted curve at half-maximal effect
In short: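 GeneBLAzer RXR-alpha-UAS-bla HEK 293T cells in medium with 2% charcoal-stripped FBS, pre-incubated 5 hr at 37 C, then exposed to compounds 16 hr. Beta-lactamase reporter read by FRET substrate, 2 hr room temperature, 460/530 nm emission.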

[10] = qHTS assay to identify small molecule antagonists of the retinoid-related orphan receptor gamma (ROR-gamma) signaling pathway - cell viability counter screen (AID 1159520; active = well fitted curve in the direction sought with a large enough effect in the repeat runs; an effect the other way counts as inactive or inconclusive; also: nearly all actives have a fitted effect of over 50% in size)
In short: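 Tet-on ROR gamma CHO cells were given compounds for 2 hr, then doxycycline hyclate at 1 uM final, and incubated 16 hr at 37 C. Viability was measured as ATP content by CellTiter-Glo luminescence.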

Retinoic acid receptor RXR-alpha (Homo sapiens), sequence (P19793 whole entry, looked up): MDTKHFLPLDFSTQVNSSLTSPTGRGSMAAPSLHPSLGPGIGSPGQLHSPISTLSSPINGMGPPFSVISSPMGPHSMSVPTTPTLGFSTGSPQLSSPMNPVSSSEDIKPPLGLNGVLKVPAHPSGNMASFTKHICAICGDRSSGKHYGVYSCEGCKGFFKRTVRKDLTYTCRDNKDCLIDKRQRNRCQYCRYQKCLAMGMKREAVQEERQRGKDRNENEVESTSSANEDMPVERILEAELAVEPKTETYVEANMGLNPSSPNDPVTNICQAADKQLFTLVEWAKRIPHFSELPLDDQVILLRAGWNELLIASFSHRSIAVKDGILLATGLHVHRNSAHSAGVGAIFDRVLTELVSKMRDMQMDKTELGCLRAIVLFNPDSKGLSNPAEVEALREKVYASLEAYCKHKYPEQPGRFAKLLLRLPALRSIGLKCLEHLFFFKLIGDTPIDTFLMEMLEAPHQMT

SMILES	outcome [1]	outcome [2]	outcome [3]	outcome [4]	Potency [5]	Potency [6]	outcome [7]	Potency [8]	Potency [9]	outcome [10]
CSc1ccc(Cl)cc1	inactive	inactive	inactive	inactive	inactive	inactive	inactive	inactive	inactive	
CC(=O)OC1CC(C)OC(C)O1 (stereo unspecified)	inactive	inactive	inactive	inactive	inactive	inactive	inactive	inactive	inactive	inactive
CN/C(=C\[N+](=O)[O-])NCCSCc1csc(CN(C)C)n1	inactive	inactive	inactive	inactive	inactive	inactive	inactive	inactive	inactive	inactive
COc1cc(OC)c(C(=O)CCCN2CCCC2)c(OC)c1	inactive	inactive	inactive	inactive	inactive	inactive	inactive	inactive	inactive	inactive
C=CC(C)CCCC(C)(C)O (stereo unspecified)	inactive	inactive	inactive	inactive	inactive	inactive	inactive	inactive	inactive	inactive
O=C(O)c1ccc(C(=O)O)c(C(=O)O)c1	inactive	inactive	inactive	inactive	inactive	inactive	inactive	inactive	inactive	inactive
CCNC(=S)NCC	inactive	inactive	inactive	inactive	inactive	inactive	inactive	inactive	inactive	inactive
CN(C)c1ccc(Cc2ccc(N(C)C)cc2)cc1	inactive	inactive	inactive	inactive	inactive	inactive	inactive	inactive	inactive	
CC(=O)CCC=C(C)C	inactive	inactive	inactive	inactive	inactive	inactive	inactive	inactive	inactive	inactive
CCOC(=O)c1ccc(N)cc1	inactive	inactive	inactive	inactive	inactive	inactive	inactive	inactive	inactive	inactive
CCCCCCCC=O	inactive	inactive	inactive	inactive	inactive	inactive	inactive	inactive	inactive	inactive
CNC(=O)Oc1ccc2c(c1)[C@]1(C)CCN(C)[C@@H]1N2C	inactive	inactive	inactive	inactive	inactive	inactive	inactive	inactive	inactive	inactive
CCCCOC(=O)c1ccc(N)cc1	inactive	inactive	inactive	inactive	inactive	inactive	inactive	inactive	inactive	
C=CC[N+](C)(C)CC=C	inactive	inactive	inactive	inactive	inactive	inactive	inactive	inactive	inactive	inactive
CCOC(=O)n1ccn(C)c1=S	inactive	inactive	inactive	inactive	inactive	inactive	inactive	inactive	inactive	inactive
CC(C)CC(C)O (stereo unspecified)	inactive	inactive	inactive	inactive	inactive	inactive	inactive	inactive	inactive	inactive
CCCCCCCCCCCC(=O)OC	inactive	inactive	inactive	inactive	inactive	inactive	inactive	inactive	inactive	inactive
c1ccc(Oc2ccccc2)cc1	inactive	inactive	inactive	inactive	inactive	inactive	inactive	inactive	inactive	
NCCNCCN	inactive	inactive	inactive	inactive	inactive	inactive	inactive	inactive	inactive	inactive
CC1(C)S[C@@H]2[C@H](NC(=O)COc3ccccc3)C(=O)N2[C@H]1C(=O)O	inactive	inactive	inactive	inactive	inactive	inactive	inactive	inactive	inactive	inactive
CC(O)CC(C)(C)O (stereo unspecified)	inactive	inactive	inactive	inactive	inactive	inactive	inactive	inactive	inactive	inactive
O=C(O)c1ccccc1C(=O)O	inactive	inactive	inactive	inactive	inactive	inactive	inactive	inactive	inactive	inactive
CCOCCOCCOCCO	inactive	inactive	inactive	inactive	inactive	inactive	inactive	inactive	inactive	inactive
COc1ccc(N)c(C)c1	inactive	inactive	inactive	inactive	inactive	inactive	inactive	inactive	inactive	inactive
N[C@H](Cc1c[nH]c2ccccc12)C(=O)O	inactive	inactive	inactive	inactive	inactive	inactive	inactive	inactive	inactive	inactive

SMILES	outcome [1]	outcome [2]	outcome [3]	outcome [4]	Potency [5]	Potency [6]	outcome [7]	Potency [8]	Potency [9]	outcome [10]
COc1ccc([N+](=O)[O-])cc1N	inactive	inactive	inactive	inactive	inactive	inactive	inactive	inactive	inactive	inactive
C=C(C)[C@H]1CC=C(C)C(=O)C1	inactive	inactive	inactive	inactive	inactive	inactive	inactive	inactive	inactive	inactive
C[C@]12CC[C@@H]3c4ccc(O)cc4CC[C@H]3[C@@H]1C[C@@H](O)[C@@H]2O	inactive	inactive	inactive	inactive	inactive	inactive	inactive	inactive	inactive	inactive
C=CCCCCCCCCC(=O)O	inactive	inactive	inactive	inactive	inactive	inactive	inactive	inactive	43.6 µM (active)	inactive
CC1(C)OC[C@@H]2O[C@@]3(C(=O)O)OC(C)(C)O[C@H]3[C@@H]2O1	inactive	inactive	inactive	inactive	inactive	inactive	inactive	inactive	21.9 µM (active) and inactive	inactive
CCCOC(=O)c1ccccc1	inactive	inactive	inactive	inactive	inactive	inactive	inactive	inactive	inactive	inactive
NC(=S)NNC(N)=S	inactive	inactive	inactive	inactive	inactive	inactive	inactive	inactive	inactive	inactive
CCNc1ccccc1	inactive	inactive	inactive	inactive	inactive	inactive	inactive	inactive	inactive	inactive
O=S(=O)(O)c1ccc(N=Nc2c(O)ccc3cc(S(=O)(=O)O)ccc23)cc1	inactive	inactive	inactive	inactive	inactive	inactive	inactive	inactive	inactive	inactive
CCCCCCCCCCN	inactive	inactive	inactive	inactive	inactive and 21.9 µM (active)	inactive	inactive	inactive	inactive	inactive
COc1ccccc1OCC(O)CO (stereo unspecified)	inactive	inactive	inactive	inactive	inactive	inactive	inactive	inactive	inactive	inactive
CCCCCCCCCCCCCCCC(=O)OC(C)C	inactive	inactive	inactive	inactive	inactive	inactive	inactive	inactive	inactive	inactive
Brc1ccc(Br)c(Br)c1	inactive	inactive	inactive		inactive	inactive	inactive	inactive	inactive	inactive
CC(C)(C#N)c1cc(Cn2cncn2)cc(C(C)(C)C#N)c1	inactive	inactive	inactive		inactive	inactive	inactive	inactive	inactive	
c1ccc2c(c1)Cc1ccccc1-2	inactive	inactive	inactive	inactive	inactive	inactive	inactive	inactive	inactive	
O=C(O)Cn1c(=O)n(Cc2ccc(Br)cc2F)c(=O)c2ccc(Cl)cc21	inactive	inactive	inactive	inactive	inactive	inactive	inactive	inactive	inactive	
O=C(O)c1ccc(S(=O)(=O)N(Cl)Cl)cc1	inactive	inactive	inactive		inactive	inactive	inactive	inactive	inactive	inactive
CCO[Si](CCCN)(OCC)OCC	inactive	inactive	inactive		inactive	inactive	inactive	inactive	19.5 µM (active) and inactive	inactive
CC(C)OP(=O)(CP(=O)(OC(C)C)OC(C)C)OC(C)C	inactive	inactive	inactive		inactive	inactive	inactive	inactive	inactive	
C=C(C)C(=O)OCC(C)C	inactive	inactive	inactive	inactive	inactive	inactive	inactive	inactive	inactive	
Clc1ccccn1	inactive	inactive	inactive		inactive	inactive	inactive	inactive	inactive	inactive
CCO[Si](CCC#N)(OCC)OCC	inactive	inactive	inactive		inactive	inactive	inactive	inactive	inactive	
COc1ccc(CCC(C)=O)cc1	inactive	inactive	inactive		inactive	inactive	inactive	inactive	inactive	inactive
CC(=O)CC(C)(C)O	inactive	inactive	inactive		inactive	inactive	inactive	inactive	inactive	inactive
